Screens deposited in PubChem BioAssay by National Center for Advancing Translational Sciences (NCATS).
TDP1 cell noCPT: qHTS for Inhibitors of human tyrosyl-DNA phosphodiesterase 1 (TDP1): qHTS in cells in absence of CPT. DT40 Tdp1-/- hTDP1 cells, no CPT, ATP luminescence, 48 h. Potency, µM (doses to about 46.2 µM), inactives show top-dose activity change, negative = growth inhibition, actives largely listed as inhibitors. 15% of 420,000 active; also: potency is read from the fitted curve at half-maximal effect; nearly all actives have a fitted effect of over 55% in size
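A cellular qHTS used chicken DT40 cells lacking endogenous Tdp1 but carrying stably transfected human TDP1. Compounds were applied without camptothecin, and cell growth kinetics were judged by ATP-dependent luminescence after ≥48 hr.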
RORgamma inh: inhibitors of mouse ROR gamma transcriptional activity. P51450. Drosophila S2 Gal4-RORgamma UAS-luciferase reporter, 20 h. Potency, µM (doses to about 53.6 µM), inactives show at the highest dose activity change, negative = inhibition, usual class: inhibitors. 5.4% of 310,000 active; also: potency is read from the fitted curve at half-maximal effect; nearly all actives have a fitted effect of over 60% in size
Target sequence (P51450 whole entry, looked up, the tested form may be a part): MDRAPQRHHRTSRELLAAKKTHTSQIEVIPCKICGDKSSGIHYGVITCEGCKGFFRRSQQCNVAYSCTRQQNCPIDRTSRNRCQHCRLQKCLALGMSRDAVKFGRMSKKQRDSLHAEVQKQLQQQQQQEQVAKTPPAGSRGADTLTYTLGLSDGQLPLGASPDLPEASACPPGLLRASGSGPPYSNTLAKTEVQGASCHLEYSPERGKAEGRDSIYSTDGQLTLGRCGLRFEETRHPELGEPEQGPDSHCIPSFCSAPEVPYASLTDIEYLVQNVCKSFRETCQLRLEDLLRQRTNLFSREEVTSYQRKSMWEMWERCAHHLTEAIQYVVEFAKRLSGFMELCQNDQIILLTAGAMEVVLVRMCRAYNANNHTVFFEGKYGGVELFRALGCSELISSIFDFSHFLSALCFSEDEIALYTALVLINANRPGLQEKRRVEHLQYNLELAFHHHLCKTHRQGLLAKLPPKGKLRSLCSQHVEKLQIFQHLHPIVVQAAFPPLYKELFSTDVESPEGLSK
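Drosophila Schneider cells stably carrying a metallothionein-driven Gal4 DBD–ROR gamma fusion and a UAS-Photinus luciferase reporter were exposed to compound for 1 hr, then induced with copper sulfate (700 uM final) for 20 hr at ambient temperature before luminescence reading.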
DT40 TDP1 CPT: growth inhibition of DT40 Tdp1-/-;hTDP1 cells with camptothecin (screen for TDP1 inhibitors) | Potency, µM (highest dose often 46.2 µM), for the others: top-dose activity change, negative = growth inhibition, usual class: inhibitors | 12% of 420,000 active | chicken DT40 Tdp1-/-;hTDP1 cells + 20 nM CPT, ATP luminescence, 48 h; also: potency is read from the fitted curve at half-maximal effect; nearly all actives have a fitted effect of over 55% in size
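Chicken DT40 Tdp1-/- cells stably complemented with human TDP1 were seeded at 400 cells/well in medium containing 20 nM camptothecin, exposed to pin-transferred compounds, and grown at 37 °C for at least 48 hr. Viability was read as ATP luminescence.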
IL-1B inflam inh: inflammasome signaling inhibition, IL-1 beta readout | THP-1 LPS/ATP IL-1B secretion, AlphaLISA, 16 h; stronger effect = lower value | activity change, % at 57.5 µM | 4.7% of 360,000 active; in the data active = activity change below about -50%; inconclusive = mostly about -30% to -49%
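Secreted IL-1B measured by AlphaLISA bead assay after 16 h compound exposure of THP-1 cells; compounds (final up to 57.5 uM) added 1 h before LPS (250 ng/mL) and ATP (1.25 mM) stimulation; lower signal means less secretion.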
ELG1 DNA repair: inhibitors of ELG1-dependent DNA repair in HEK293T cells; 2.3% of 330,000 active; Potency, µM (doses to about 46.1 µM), for the others: at the highest dose activity change, negative = inhibition, actives largely listed as inhibitors; HEK293T ELG1-luciferase reporter, luminescence, 16 h; DNA damage induced by 5-fluorouridine; also: potency is read from the fitted curve at half-maximal effect; nearly all actives have a fitted effect of over 55% in size
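Luminescence from the luciferase reporter, measured 30 min after ONE-Glo reagent at room temperature, was the read-out. Beforehand, 2,000 cells per well were exposed for 16 hr at 37 °C to 5-fluorouridine together with compound or vehicle.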
VP16 counter: Gal4-VP16 reporter inhibition counter-screen | Drosophila S2 Gal4-VP16 UAS-luciferase, luminescence, 20 h | Potency, µM (doses to about 53.6 µM), inactives show at the top dose activity, negative = inhibition, actives largely listed as inhibitors | 3.5% of 310,000 active | AID 2546;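 also: Gal4-VP16 expression switched on by copper sulfate through the metallothionein promoter; potency is read from the fitted curve at half-maximal effect; nearly all actives have a fitted effect of over 50% in size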
The depositor's hits bear a star; ? = inconclusive; · = no result given; [ ] = remark or other dose. Rows were chosen to be rich in hits. Some 21% of all compounds tested hit in one or more screens of this group. Unless noted, calls follow the shape of the dose curve; as a rule, active = well fitted curve in the direction sought with a large enough effect; inconclusive = small, poorly fitted or top-dose-only effect, or another doubt; inactive = no such curve, though single readings can be large; an effect the other way counts as inactive or inconclusive. % is scaled to controls: 0 for no effect and ±100 for the full control effect.

SMILES	TDP1 cell noCPT	RORgamma inh	DT40 TDP1 CPT	IL-1B inflam inh	ELG1 DNA repair	VP16 counter
Cc1ccc(OCC(=O)N(Cc2ccco2)c2ccccn2)cc1	-5.4%	·	?	·	·	·
O=C(/C=C/c1c(Cl)nc2ccccn12)N1CCN(c2ccc(F)cc2)CC1	25.9µM*	1.7%	?	76.7	?	8.8%
COc1ccc(S(=O)(=O)NC(=O)C2(C)CCN2C(=O)COc2ccc(Cl)cc2)cc1OC (stereo not drawn)	-1.5%	·	5.3%	0.1	·	·
COC(=O)COc1ccc(C2NC(=O)NC(c3ccccc3)=C2C(C)=O)cc1Br (stereo not drawn)	0.5%	7.6%	1.6%	-71.2*	-25.7%	-4.6%
NNc1nc2c(-c3ccc(F)cc3)nnn2c2ccccc12	11.6µM*	?	10.3µM*	-11.5	?	-13.2%
CCCCN(Cc1ccccc1)C(=O)c1oc(=O)c2ccccc2c1-c1ccc(C)cc1	?	·	20.6µM*	·	·	·
CN1CCN(c2ccc(Cl)cc2NC(=O)c2nn(-c3ccccc3)c(=O)c3ccccc23)CC1	9.2µM*	-21.4%	?	-18.2	10.2%	-18.0%
Cc1cccc(Cn2c(C)nc3c(N)c(C)c(C)cc32)c1	16.4µM*	12.6µM*	-16.0%	-7.1	?	?
Cc1ccccc1-c1nn(-c2ccccc2)cc1C(=O)NCC(c1ccco1)N1CCCC1 (stereo not drawn)	18.4µM*	·	20.6µM*	?	?	·
FC(F)(F)c1nc2nc(Cl)c(Cl)nc2[nH]1	20.6µM*	·	?	31.0	·	·
Cc1nnc(SCC(=O)Nc2ccccc2)c2ccccc12	?	-7.4%	-6.5%	-101.8*	13.1%	?
CN(Cc1ccco1)c1ncnc2ccc(-c3ccccc3C(F)(F)F)cc12	23.1µM*	40.3%	?	·	·	-9.9%
CCCCC(=O)N(C)c1c(CC)nc2c(OCC(=O)c3ccc(Cl)cc3Cl)cccn12	?	·	23.1µM*	·	·	·
COc1ccc(Cn2c(=S)[nH]c3cc(C(=O)N4CCN(c5ccccc5)CC4)ccc3c2=O)cc1	?	?	?	59.8	-12.5%	1.9%
CN(Cc1ccccc1)C(=O)c1[nH]c(C(F)(F)F)nc1-c1ccccc1	-20.0%	·	1.6%	11.9	·	·
Nc1nonc1N/N=C\c1ccccc1	-23.0%	14.2%	4.2%	-0.3	?	-2.0%
COc1ccc(C(CNC(=O)c2ccc(Cl)c(S(=O)(=O)N3CCCC3)c2)N2CCCC2)cc1 (stereo not drawn)	?	·	-20.3%	?	5.8%	·
O=C(CCc1nc2ccccc2c(=O)[nH]1)N1CCN(S(=O)(=O)c2ccccc2Br)CC1	?	·	20.6µM*	-20.0	-15.9%	·
Cc1ccc(CCNC(=O)c2ccc3c(c2)c(C)c(C)n3Cc2ccccc2)cc1	?	·	16.4µM*	·	·	·
O=[N+]([O-])c1ccc(-c2nc(C(Cl)Cl)c3ccccc3n2)cc1	0.164µM*	-39.7%	0.146µM*	118.2	5.17µM*	-22.5%
CCOC(=O)N1CCC(N2C(=O)c3ccc(C(=O)Nc4ccc(OC)c(OC)c4)cc3C2=O)CC1	22.8%	7.6%	-6.3%	11.4	4.0%	4.8%
Cc1noc(C)c1COc1ccc(CC(=O)NCCc2ccccn2)cc1	?	-5.5%	-7.8%	16.0	3.9%	-17.7%
CCOC(=O)[C@@H]1[C@H]2COc3cc(OC)ccc3[C@@H]2N2C(=O)N(c3ccc(Br)cc3)C(=O)[C@]12C	?	·	14.6µM*	-20.8	·	·
NC(=O)CCC(NS(=O)(=O)c1ccc(Cl)cc1)C(=O)NCc1ccccc1 (stereo not drawn)	·	-7.4%	·	·	8.2%	5.9%
CC(Oc1ccccc1)C(=O)Nc1cccc(NC(=O)c2ccco2)c1 (stereo not drawn)	?	33.2%	?	-15.1	-6.2%	3.6%
SMILES	TDP1 cell noCPT	RORgamma inh	DT40 TDP1 CPT	IL-1B inflam inh	ELG1 DNA repair	VP16 counter
COCCNC(=O)CSc1nc(-c2ccc(F)cc2)[nH]c1-c1ccc(Cl)cc1	25.9µM*	·	?	·	·	·
COc1ccc(OCC2CC3C(CCC(C)C3c3ccc(Br)cc3)C(=O)O2)cc1 (stereo not drawn)	·	-19.7%[10 µM]	·	·	·	-4.9%[10 µM]
CCc1ccc(NC(=S)N(Cc2ccccc2)Cc2ccccn2)cc1	4.61µM*	0.316µM*	11.6µM*	-60.1*	9.8%	?
COc1cccc([C@@H]2Oc3ccc(OC)cc3[C@H](O)[C@H]2O)c1	·	?	·	·	·	-7.4%
CCC1CN(C(=O)N2CCC(C(=O)NCCc3ccc(OC)cc3OC)CC2)c2cc(C)ccc2O1 (stereo not drawn)	16.4µM*	·	20.6µM*	·	·	·
COC(=O)C[C@@H]1C=C[C@H](NC(=O)Nc2ccc(OC)cc2)[C@@H](CO)O1	-0.2%	·	-1.2%	0.0	·	·
CC(=O)c1cccc(Nc2ccc(Br)cc2)c1	?	·	?	1.0	·	·
O=C(COc1ccccc1)N1CCN(S(=O)(=O)c2ccc(Br)cc2)CC1	-28.8%	19.4%	0.1%	-6.9	0.0%	6.2%
CC(C)C[C@H](NC(=O)[C@H](Cc1ccccc1)NC(=O)[C@@H]1CCCN1C(=O)[C@H](CC(=O)O)NC(=O)[C@@H]1CCC(=O)N1)C(=O)N[C@@H](CCCN=C(N)N)C(=O)N[C@@H](Cc1ccccc1)C(N)=O	·	18.8%	·	·	·	-6.9%
O=C(OCCC12CC3CC(CC(C3)C1)C2)c1ccc(NCc2cc(O)ccc2O)cc1	2.06µM*	·	1.84µM*	-120.6*	·	·
CN(C)c1ccc(-c2csc(C(O)c3ccc(F)cc3)n2)cc1 (stereo not drawn)	?	·	?	-18.6	·	·
COc1ccc(-c2ccc(CCC(=O)O)n2CC(C)C)cc1	20.6µM*	18.7%	?	38.4	0.0%	-2.0%
CCOc1ccc(NC(=O)C2CCC(CNc3c(N4CCCCC4)c(=O)c3=O)CC2)cc1 (stereo not drawn)	?	2.3%	?	?	?	10.0%
COc1cc(NC(=O)Cn2nnc(-c3ccccc3N)n2)cc(OC)c1	?	24.0%	?	-58.8*	-21.0%	0.0%
CCc1ccc(NC(=S)N(Cc2cccnc2)Cc2ccco2)cc1	18.4µM*	-0.6%	?	-66.6*	?	-4.5%
CCOc1ccccc1Nc1nc(-c2sc(NC(=O)c3ccc([N+](=O)[O-])cc3)nc2C)cs1	·	6.31µM*	·	·	2.1%	?
Cc1noc(C)c1NC(=O)N(C)C[C@@H]1Oc2ccc(NC(=O)CCC(F)(F)F)cc2CC(=O)N([C@@H](C)CO)C[C@@H]1C	-11.4%	·	6.0%	26.9	10.5%	·
COc1nc(Cc2ccc(Cl)cc2)nc2ccccc12	?	29.9%	2.9%	-22.3	-17.3%	-13.3%
Cn1c(=O)n(C/C=C/c2ccccc2)c(=O)c2c1nc1n2CCCN1Cc1ccccc1	?	4.7%	?	14.0	20.6µM*	-9.3%
CC(O)(c1ccccc1)c1nc(-c2ccccc2)cs1 (stereo not drawn)	?	·	20.6µM*	0.0	·	·
Cc1cc(C)c(NC(=O)CSc2nc(=O)[nH]c3c2CCCC3)c(C)c1	23.1µM*	·	?	·	·	·
